# Bioassay records deposited in PubChem BioAssay by National Center for Advancing Translational Sciences (NCATS).
# Only a selection was taken, and hits are over-represented in it overall.
# Tb PYK inh: T. brucei pyruvate kinase inhibition; Potency, µM (doses to about 76.8 µM), for inactives: at the highest dose activity, negative = inhibition, actives largely listed as inhibitors; TbPYK enzyme, Kinase-Glo Plus ATP luminescence, 45 min; Q57TT1; AID 624173; 0.12% of 410,000 active; note: potency is the fitted concentration of half-maximal effect; % is set by controls: 0 for no effect and ±100 for the full control effect; nearly all actives have a fitted effect of over 50% in size
#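 Luminescent Kinase-Glo Plus end-point after 45 min room-temperature reaction of T. brucei pyruvate kinase started with 130 uM ADP (final). Buffer TEA 50 mM pH 7.2 with KCl, MgCl2, BSA, Tween-20; titration-based qHTS with fitted concentration-effect curves.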
# Shiga inhibitor: inhibitors of Shiga toxin in Vero cells. 9.2% of 290,000 active. inhibition, % at 38.7 µM. Vero cells, Shiga toxin protein synthesis inhibition reporter; in the data active = inhibition mostly above about 28%, no sharp cut-off; inactive = mostly below about 43%; note: 0% is about no effect
# CHX counter: affects cycloheximide protein synthesis inhibition readout, counter-screen; cell reporter, cycloheximide protein synthesis inhibition counterscreen; max response, %; 12% of 300,000 active; AID 2314; in the data active = max response mostly above about 13%, no sharp cut-off; inactive = mostly below about 14%; note: read at 38.3 µM for the half of the compounds with a filed dose; 0% is about no effect
# RE007 growth inh: less growth of the S. pombe RE007 Vpr strain. S. pombe RE007 Vpr strain, BacTiter-Glo ATP luminescence, 24 h. Potency, µM (highest dose often 92.2 µM), for the others: at the top dose activity change, negative = less growth, usual class: inhibitors. 0.21% of 360,000 active; active = well fitted falling curve with a large enough effect; inconclusive = small, poorly fitted or top-dose-only effect; inactive = no such curve, though single readings can be large or run the other way; note: potency is the fitted concentration of half-maximal effect; % is set by controls: 0 for no effect and ±100 for the full control effect; nearly all actives have a fitted effect of over 50% in size
#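 Fission yeast RE007 carrying one integrated HIV-1 vpr copy, seeded at OD 0.01 in PMG+AL medium with 23 nL pinned compound. Grown 24 h at 30 degrees; viability read by BacTiter-Glo luminescence after 5 min.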
# LmPK inh: LmPK (Leishmania mexicana) enzyme inhibition. purified LmPK, Kinase-Glo ATP luminescence, 1 h. Potency, µM (doses to about 57.5 µM), without a hit: top-dose activity change, negative = inhibition, actives largely listed as inhibitors. 0.37% of 290,000 active; note: potency is the fitted concentration of half-maximal effect; % is set by controls: 0 for no effect and ±100 for the full control effect
#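 Purified LmPK (0.1 nM) converted ADP (0.1 mM) to ATP with PEP (0.5 mM) in imidazole buffer pH 7.2 with KCl and MgCl2, 1 h at room temperature. ATP was read by Kinase-Glo luminescence; data normalized to uninhibited and no-enzyme controls.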
# FBPA Giardia inh: Giardia lamblia aldolase inhibition | 0.71% of 290,000 active | A8B2U2 | purified Giardia FBPA | Potency, µM (series often up to 59.6 µM), without a hit: at the highest dose activity, negative = inhibition, usual class: inhibitors; note: potency is the fitted concentration of half-maximal effect; % is set by controls: 0 for no effect and ±100 for the full control effect; nearly all actives have a fitted effect of over 55% in size
# Target sequence (A8B2U2 whole entry, looked up): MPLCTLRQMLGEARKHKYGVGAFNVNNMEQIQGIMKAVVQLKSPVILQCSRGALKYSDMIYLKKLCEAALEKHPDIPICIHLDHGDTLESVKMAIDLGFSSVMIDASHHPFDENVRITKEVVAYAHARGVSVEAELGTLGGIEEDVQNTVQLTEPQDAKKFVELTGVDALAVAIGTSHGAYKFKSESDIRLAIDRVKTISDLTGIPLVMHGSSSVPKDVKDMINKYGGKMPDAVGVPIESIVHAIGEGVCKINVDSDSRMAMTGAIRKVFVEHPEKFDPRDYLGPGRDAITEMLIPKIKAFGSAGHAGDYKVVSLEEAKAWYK
#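 Giardia FBPA (40 nM reagent) was preincubated 10 min at RT with compound (up to 57.5 uM final), then substrate plus GAPDH/TPI/NAD/arsenate coupling system with diaphorase/resazurin was added; resorufin fluorescence (525/598 nm) was read after 20 min.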
# * hit, by the source's call; i = inactive; ? = inconclusive; . = no result given; [ ] = another dose, or the depositor's remark. Unless noted, calls come from the whole dose curve; as a rule, active = well fitted curve in the direction sought with a large enough effect; inconclusive = small, poorly fitted or top-dose-only effect, or another doubt; inactive = no such curve, though single readings can be large; an effect the other way counts as inactive or inconclusive.
SMILES,Tb PYK inh,Shiga inhibitor,CHX counter,RE007 growth inh,LmPK inh,FBPA Giardia inh
Cc1cc(C(=O)Nc2ccc(Cl)cc2)on1,-0.9%,58.4*,22.7*,0.1%,-0.2%,-4.3%
CNC(=S)N1CCN(c2nc(-c3ccc(Cl)cc3)cs2)CC1,-14.6%,21.0,16.0*,-16.6%,7.2%,16.6%
CCC1Oc2ccccc2C(=O)N(CC(=O)c2ccc3c(c2)OCCO3)C1=O (configuration not stated),-0.3%,46.1,34.1*,15.0%,4.0%,.
N#CC(C#N)=Cc1ccc(OC(=O)c2ccccn2)cc1,-3.3%,17.3,9.0,3.5%,-3.8%,-1.0%
COc1cccc([C@@H]2Oc3ccc(Br)cc3C[C@H]2O)c1,.,.,.,.,.,2.1%
CCCCN(C)CCNC(=O)c1nn(-c2ccc(OC)c(Cl)c2)c(=O)c2c1c1ccccc1n2C,1.5%,.,.,.,.,.
Cc1ccc2[nH]c3nc(CCCn4ccnc4-c4ccccc4)nnc3c2c1,.,.,.,.,.,-3.2%[12.9 µM]
O=C(C=Cc1ccccc1)c1cccs1,-16.8%,.,.,?,.,.
COc1cccc(Sc2nc(-c3ccccc3)ncc2S(C)(=O)=O)c1,0.2%,50.0*,31.1*,-7.9%,-0.6%,7.7%
COC(=O)[C@H](COC(C)(C)C)NC(=O)O[C@H]1C(=O)c2cc(OC)ccc2O[C@@H]1c1ccc(OC)c(Br)c1,.,.,.,.,.,0.3%
CCc1ccc(-c2nc3c(c(SCc4ccccc4)n2)Cc2c(CO)cnc(C)c2O3)cc1,3.4%,.,.,.,.,.
C/C(=N\Nc1cc(C)nc(-c2ccccc2O)n1)c1ccccc1,-7.8%,151.0,30.6*,-2.8%,7.3%,-7.9%
c1cc(-c2noc(CC3CCCCC3)n2)ccn1,-1.7%,122.3*,14.9,3.9%,4.9%,4.0%
Cc1nnc(NC(=O)c2nc(SCc3ccccc3F)ncc2Cl)s1,0.1%,.,.,.,.,.
COc1nc(-c2ccccc2)ccc1-c1noc(-c2cccnc2)n1,-2.7%,3.3,8.7*,-6.9%,-2.9%,28.5%
O=C(Nc1cccc(NC(=O)c2sc3ccccc3c2Cl)c1)c1ccco1,-8.6%,68.7*,39.8*,6.2%,4.3%,-4.8%
COCCN(C(=O)Nc1ccccc1OC)c1nc2ccccc2s1,3.5%,29.5*,26.3*,-8.6%,5.1%,-5.4%
O=C(CCS(=O)(=O)c1ccc(Br)cc1)Nc1ccc2c(c1)OCO2,-6.9%,36.0,14.8*,12.6%,4.0%,-25.0%
CCC1=C2CC[C@H]3C(=O)N(c4ccccc4)C(=O)[C@H]3[C@H]2[C@@]2(C)C(=O)N(Cc3ccccc3)C(=O)N2C1=O,.,.,.,.,.,0.2%
COc1ccc(C(=O)COC(=O)c2ccc(N(C)C)cc2)cc1,3.0%,-10.7,-1.4,6.4%,-0.4%,4.0%
CC(Sc1nnc2ccccn12)C(=O)N1CCc2ccccc2C1 (configuration not stated),-1.2%,58.9,19.9*,-0.2%,-1.2%,0.8%
c1csc(CNc2nc(-c3ccc4c(c3)OCO4)nc3ccccc23)c1,.,.,.,.,.,-26.7%
COc1ccc(C(=O)Nc2ccc3ncccc3c2)cc1,-15.2%,-10.8,12.0,0.2%,-13.0%,1.7%
Cc1ccc(/C=C2\OC(=O)c3ccccc32)cc1,-2.2%,107.4*,52.9*,-12.5%,-10.6%,-1.0%
O=C(NCCCCc1ccccc1)c1ccccc1F,3.8%,18.8,16.6*,1.3%,-2.2%,4.4%
SMILES,Tb PYK inh,Shiga inhibitor,CHX counter,RE007 growth inh,LmPK inh,FBPA Giardia inh
Cn1c(C(=O)OCC(=O)NCc2ccco2)cc2sccc21,-23.0%,27.1,10.1,8.3%,3.7%,-3.6%
CC1CCC(NC(=O)CC(NC(N)=O)c2ccccc2Cl)CC1 (configuration not stated),-2.8%,57.1,31.3*,-1.9%,0.9%,3.5%
COc1cc(/C=N/NC(=O)CSc2ccccn2)ccc1OC(C)C,-12.0%,68.0*,39.0*,4.3%,4.9%,-2.0%
Cn1c(SCc2ccc(F)cc2)nnc1-c1cnccn1,4.9%,60.6*,20.2*,-10.1%,0.8%,-2.6%
COc1cccc(NC(=O)Cc2nc(-c3ccccc3)sc2-c2ccc(C)cc2)c1,0.8%,51.1*,28.1*,3.5%,3.9%,-16.0%
CC(=O)OCC1OC(C#CC2=CCCCC2)C=CC1OC(C)=O (configuration not stated),.,.,.,.,.,-2.8%[12.9 µM]
CC(=O)C1=C(O)C(=O)N(c2ccccn2)C1c1ccc(Cl)cc1 (configuration not stated),1.0%,65.8*,27.2*,-8.5%,2.1%,13.0%
CCOc1ccc(C(=O)/C=C/Nc2ccc(S(=O)(=O)N=C(N)N)cc2)cc1,0.7%,62.1*,22.9*,6.4%,3.3%,5.9%
COc1cccc2oc(-c3ccco3)cc(=O)c12,-9.5%,23.7,29.6*,-2.5%,-26.6%,-3.5%
CC(C)(C)c1ccc(OC(=O)c2cccnc2)cc1,-9.0%,20.0,18.0*,-10.3%,0.3%,4.6%
O=c1c2oc3ccccc3c2[nH]c(=S)n1-c1ccc(F)cc1,2.9%,17.2,1.7,2.4%,-0.1%[11.5 µM],-15.9%
CC(=O)Nc1ccccc1OCc1nnc(-c2ccc(Cl)cc2)o1,-4.3%,32.6,27.8*,16.2%,-4.0%,3.2%
O=C(Nc1cc(C(F)(F)F)ccc1Cl)C(Sc1nnc(-c2cccs2)o1)c1ccccc1 (configuration not stated),-20.0%,33.1*,14.7*,13.2%,2.3%,-3.2%
CCSc1nnc(NC(=O)c2cccs2)s1,12.0%,100.8*,35.0*,-17.7%,-12.1%,-7.1%
COc1ccc(Cl)cc1C(=O)Nc1nc2ccccc2[nH]1,-1.8%,3.8,-1.2,-4.5%,2.9%,-11.8%
COc1cc(CNCc2cccnc2)ccc1OCc1ccccc1,-1.1%,75.8*,36.4*,-10.1%,-5.7%,-2.1%
Cc1ccc(C(=O)/C=C/Nc2ccc(S(=O)(=O)Nc3cc(C)nc(C)n3)cc2)cc1,-2.5%,29.5,29.5*,2.4%,4.8%,-9.1%
Cc1cc(NC(=O)CCn2c(=O)c3cccn3c3cccnc32)ccc1Br,-4.9%,.,.,.,.,.
Cc1ccc(OCC(=O)O/N=C(\N)c2ccccn2)cc1,2.1%,80.3*,50.4*,4.3%,-17.5%,-21.6%
NC(=S)c1ncc(C(F)(F)F)cc1Cl,0.6%,-7.4,0.2,18.6%,-3.4%,-5.5%
Nc1cc(-c2ccco2)no1,-7.0%,42.0,15.9,-13.7%,-1.8%,?
O=C(Cn1nnc2ccccc21)c1ccccc1,-6.2%,-3.6,19.8*,2.0%,-3.5%,-4.3%
Cc1cccc(-n2c(=O)c3c4c(sc3n3cnnc23)CCCC4)c1,-2.3%,.,.,.,.,.
CCOC(=O)c1cnc(N2CCN(c3cccc(C)c3C)CC2)c2ccccc12,-1.4%,.,.,.,.,.
CC(=O)c1c(C)[nH]c(C(=O)Nc2cccc(C#N)c2)c1C,3.3%,51.9,1.4,3.4%,-1.4%,0.8%
CC(NC(=O)Nc1ccc(Br)cc1)C(C)(C)C (configuration not stated),3.0%,79.7*,27.0*,-17.5%,-3.2%,-13.8%
COc1ccc(NC(=O)c2cc(-c3ccco3)on2)c(OC)c1,1.9%,25.1,11.8,-24.2%,0.4%,-4.7%
